The supplement of paper PMC4166925
± gives the standard deviation of the averaged measurements. Over roughly 33,000 sequences, “E-score (dimensionless, -0.5 to 0.5)” has its median near -0.046; the highest 2% begin near 0.36. The sample as a whole holds a higher share of the highest values than the screen did.

tested on: T1, SpTbr T-box DNA-binding domain (GST fusion); assay: PBM E-score of 8-mer (E-score (dimensionless, -0.5 to 0.5)); Tbr is Tbrain of the sea star Patiria miniata (Pm) or the sea urchin Strongylocentrotus purpuratus (Sp); higher = stronger binding preference; details: the construct has about 5 more residues each side
T1 sequence: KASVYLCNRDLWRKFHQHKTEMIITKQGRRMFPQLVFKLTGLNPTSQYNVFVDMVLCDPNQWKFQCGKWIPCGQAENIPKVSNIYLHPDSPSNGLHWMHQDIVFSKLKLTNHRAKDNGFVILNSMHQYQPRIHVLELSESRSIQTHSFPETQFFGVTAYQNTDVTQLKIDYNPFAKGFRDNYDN
Method: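 Universal protein-binding microarray (Agilent AMADID 016060, 60-bp probes with a 35-bp variable region) incubated with 200 nM GST-fused Strongylocentrotus purpuratus Tbr T-box DNA-binding domain (residues 362-554) in PBS pH 7.5. Scored for every ungapped 8-mer (given with its reverse complement) as E-score (range -0.5 to 0.5; >0.45 counts as bound) and Z-score of median probe intensity. Two replicate arrays (datasets 1 and 2).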
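Also: protein at 200 nM in PBS on universal double-stranded arrays.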

Sequence	PBM E-score of 8-mer
CTTCGCTC	-0.00285 ± 0.036
CAGAAATG	-0.202 ± 0.012
AAAGGTGA	0.316 ± 0.0022
GGCGCGCA	0.153 ± 0.047
CTGTCAAC	0.35 ± 0.023
CCACTTTC	0.0779 ± 0.016
GGGACACC	0.226 ± 0.042
ATTCTGTC	0.04 ± 0.016
AGGTGTAC	0.294 ± 0.0088
ATCTCCAC	0.0376 ± 0.0077
AGTGCCAC	0.25 ± 0.013
CTCGTCAC	0.389 ± 0.024
TAGTGACA	0.417 ± 0.011
TGCGAAAA	0.383 ± 0.038
GCCACGAA	0.00399 ± 0.009
GTAGGTTA	-0.184 ± 0.0098
CGTGTGTA	0.096 ± 0.044
GCTTCAAA	0.0158 ± 0.019
ACTGACTC	0.0022 ± 0.0015
AGAAGGTC	-0.2756 ± 0.0017
AACTTCAG	-0.23 ± 0.022
GAAGGTGA	0.348 ± 0.035
AAGGCACA	-0.16 ± 0.04
AGGTGTAA	0.475 ± 0.011
CTCTGGGC	-0.112 ± 0.012

Sequence	PBM E-score of 8-mer
CTAAGGAA	-0.158 ± 0.034
CTTACACA	0.276 ± 0.035
ACACCTCC	0.4854 ± 0.0043
AAGGTGCT	0.4354 ± 0.0022
ACAGTCCG	0.00019 ± 0.0047
AAGTGACT	0.0603 ± 0.012
AACTGTTG	0.241 ± 0.017
AACACAGC	0.115 ± 0.086
AAGGGTGG	0.146 ± 0.028
GAGCTTCC	-0.129 ± 0.05
AAGTGTTG	0.422 ± 0.02
CACACCCG	0.448 ± 0.016
AATCTGAG	0.0009 ± 0.0013
CGCGCAAC	0.173 ± 0.066
CAACACGC	0.203 ± 0.0098
AGACACCT	0.4345 ± 0.003
AACTGTGG	0.128 ± 0.0018
AAACATTC	-0.0068 ± 0.0056
GGTCAACA	0.114 ± 0.02
AATGCGTG	0.253 ± 0.028
ACAAAGGT	0.119 ± 0.0064
AAGTGAGA	0.4 ± 0.018
CCACCTGA	0.148 ± 0.02
GGCGTGAC	0.388 ± 0.0071
GACCACTC	0.0231 ± 0.029

Sequence	PBM E-score of 8-mer
ATTCACAC	0.4807 ± 0.0029
TTATTGAA	-0.142 ± 0.024
GCTTACAC	0.219 ± 0.012
CACACCAG	0.386 ± 0.036
TGCCCACA	0.0199 ± 0.1
ACTGCTCG	0.0799 ± 0.013
AAAGGCTC	-0.214 ± 0.06
ACTGTGAT	0.242 ± 0.0029
CGCAATTC	0.169 ± 0.0051
ATCACAGG	0.227 ± 0.05
ATTGACAA	0.298 ± 0.026
ATTGCACA	0.121 ± 0.053
AAGCGTGT	0.288 ± 0.012
GATCAATA	0.0446 ± 0.036
AGTTGACA	0.4138 ± 0.001
ATGTTAAC	0.182 ± 0.097
CCTGGGCG	0.118 ± 0.03
ATATTGGC	0.12 ± 0.019
AACTCTTG	-0.0545 ± 0.035
CAAAGGTG	0.3923 ± 0.00076
ACACAGAA	-0.134 ± 0.016
TATGAACA	-0.0802 ± 0.022
TATATGCA	-0.113 ± 0.014
GTGTGGAA	0.3848 ± 0.0012
GTTCATCA	0.0211 ± 0.0087

Sequence	PBM E-score of 8-mer
AAGGTGGT	0.247 ± 0.033
AGTCACGG	-0.193 ± 0.0098
AAGTAGAA	0.0466 ± 0.046
ATCTCACC	0.422 ± 0.0058
CCTTGCGA	0.183 ± 0.056
CTACGCAC	0.0937 ± 0.02
CAACGGTC	0.11 ± 0.036
CTGTCGCA	0.235 ± 0.054
AAGTGTAG	0.144 ± 0.0052
CGTGGTCC	-0.204 ± 0.045
CGGCCGAA	-0.16 ± 0.027
AACGTGTC	0.372 ± 0.0067
GAGTGCGC	-0.0493 ± 0.043
GACACCGA	0.293 ± 0.0048
GCGCGATA	0.288 ± 0.014
ATGTGCGG	0.0899 ± 0.0075
CGGGGGAC	-0.117 ± 0.088
CGTTCACC	0.0843 ± 0.012
CTGACACC	0.4611 ± 0.0014
TATTCACA	0.423 ± 0.023
ATTCGCGG	0.275 ± 0.026
CGACCATC	0.0183 ± 0.023
AGACCTGA	-0.094 ± 0.0078
CCAGTTGA	0.0132 ± 0.086
ACAGTGTA	0.0565 ± 0.017

Sequence	PBM E-score of 8-mer
CACACATC	0.4 ± 0.013
CACACTGC	0.175 ± 0.0027
GTTGTTGA	0.239 ± 0.044
AGGCTTGG	-0.225 ± 0.031
AAGTGTAA	0.399 ± 0.018
CCGTCAAC	0.24 ± 0.021
ACACATCA	0.339 ± 0.0072
ACACTTAG	0.383 ± 0.038
GCGTGAGA	0.361 ± 0.03
ACCCTCGG	-0.124 ± 0.045
ATCGCGCG	0.337 ± 0.004
GGGGGTTA	-0.156 ± 0.038
CCCCTCGG	-0.255 ± 0.051
TGACGTAA	-0.098 ± 0.019
CCCCCATC	-0.0563 ± 0.053
TCGCGCGA	0.379 ± 0.0069
GTGTCACA	0.436 ± 0.011
CACAACAG	0.198 ± 0.0064
ATGTTGGA	-0.0349 ± 0.065
GACCTCTC	-0.153 ± 0.016
ACCGACAT	-0.042 ± 0.038
CACACCGA	0.291 ± 0.036
GGGCGTGA	0.44 ± 0.015
ACACGTGT	0.395 ± 0.0082
AACACGTT	0.367 ± 0.044

Sequence	PBM E-score of 8-mer
ATTCGCTA	0.208 ± 0.024
AGTGCCCC	-0.185 ± 0.025
CTGACAGC	0.318 ± 0.0042
CCTCACGC	0.322 ± 0.036
ACGCGAGT	0.107 ± 0.072
CTGAGAAA	-0.0469 ± 0.13
CCTTCACC	0.14 ± 0.013
GGACACAC	0.0866 ± 0.0081
CGTGACAC	0.38 ± 0.015
GGTTCATA	-0.0395 ± 0.039
CAGGTGCG	0.454 ± 0.01
ATCGCAGC	0.0579 ± 0.024
CCCAGAAA	-0.216 ± 0.045
GGTGACAC	0.4606 ± 0.0026
ACACGCCA	0.205 ± 0.0044
AGTTGTCC	-0.136 ± 0.07
CACTTCAA	0.213 ± 0.013
CTCACCTC	0.444 ± 0.0047
AAGACCTC	0.00991 ± 0.032
CGCTCAAA	0.00388 ± 0.065
CAGTCCAC	0.192 ± 0.026
ATCAACAT	-0.111 ± 0.028
CCTCACAG	0.149 ± 0.032
ATTGACAC	0.418 ± 0.0052
CTCACACA	0.438 ± 0.0081

Sequence	PBM E-score of 8-mer
CGAGAGTA	0.0304 ± 0.018
AGCTGTTG	0.208 ± 0.0081
CAAGAACG	-0.267 ± 0.011
GGGTGAAA	-0.0551 ± 0.015
CGGTGTGA	0.456 ± 0.0098
CGGAGATA	0.0372 ± 0.0019
AATCACAA	0.212 ± 0.018
ATATGTCG	0.139 ± 0.047
ACCTTAGA	0.0853 ± 0.026
AGGGGGTG	0.269 ± 0.055
ACTTGCGA	0.388 ± 0.021
CTGTGGGA	0.105 ± 0.057
CGCCACAC	0.3647 ± 0.0013
GCGTTCAC	0.239 ± 0.011
AGTGAGAA	0.422 ± 0.014
CCACCTCG	0.228 ± 0.019
CAGTGTTC	0.0165 ± 0.024
GCCCAAGC	-0.24 ± 0.0088
AGTTGTGA	0.407 ± 0.0049
AGCAGGTG	0.377 ± 0.00094
AGTGTAAA	0.338 ± 0.049
ATACCTCC	-0.0183 ± 0.066
